Source: PubChem
FMDV inh = antivirals against foot and mouth disease virus; Potency, µM (doses to about 57.9 µM), for the others: top-dose activity change, negative = inhibition, usual class: inhibitors; hit rate 1.2% among 410,000; FMDV antiviral cell-based qHTS; calls by dose curve; tested in HEK293T cells; further: read-out not given here; potency means the concentration at half of the fitted maximal effect; nearly all actives have a fitted effect of over 45% in size
VACV Venus inh = inhibitors of vaccinia virus (Venus reporter). Vaccinia virus Venus reporter expression, fluorescence. Potency, µM (doses to about 36.5 µM), inactives show at the top dose activity change, negative = inhibition, most hits filed as inhibitors. hit rate 0.46% among 330,000; calls by dose curve; tested in A549 cells; further: potency means the concentration at half of the fitted maximal effect; nearly all actives have a fitted effect of over 30% in size
Vaccinia mCherry = vaccinia inhibition (mCherry reporter); Vaccinia virus mCherry reporter infection, fluorescence; Potency, µM (highest dose often 36.5 µM), without a hit: at the highest dose activity change, negative = inhibition, most hits filed as inhibitors; hit rate 0.63% among 310,000; AID 720579; calls by dose curve; tested in A549 cells; further: potency means the concentration at half of the fitted maximal effect; nearly all actives have a fitted effect of over 35% in size
HCMV inh = blocks human cytomegalovirus replication; HFF cells, HCMV-luciferase reporter, 72 h; active compounds read low; activity change, negative = inhibition, % at 57.5 µM; hit rate 4.5% among 410,000; AID 1259415; in the data active means activity change below about -60%; inconclusive means no clear call, values can overlap the other calls; inactive means above about -39%
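Human foreskin fibroblasts infected with luciferase-reporter HCMV at MOI 1 PFU/cell, compounds at two doses. Luciferase measured 72 h post infection; normalized to buffer-only basal and Salinomycin (10uM) controls.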
HCV inhibitor = HCV inhibition; AID 651820; Potency, µM (titrated, usually from 41.8 µM), without a hit: at the highest dose activity change, negative = inhibition, actives largely listed as inhibitors; Huh7.5.1 HCVcc-Cre infection, luciferase reporter, 44 h; hit rate 3.4% among 340,000; active means well fitted inhibition curve with a large enough effect; inconclusive means small, poorly fitted or top-dose-only effect, or another doubt; inactive means no such curve, though single readings can be large or run the other way; further: potency means the concentration at half of the fitted maximal effect
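Seed cells (1,000/well) for 4 h; treat with compound and infect with HCVcc-Cre, moi about 0.5. Incubate 44 h, then detect luciferase activity.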
* = called active by the depositor; i = inactive; ? = inconclusive; nt = not tested or not shown; [ ] = dose if it differs, or a comment. Rows were chosen to be rich in hits. Some 7.3% of all compounds tested hit in one or more screens of this group. On the % scale 0 is the no-effect control and ±100 the full control effect.

SMILES | FMDV inh | VACV Venus inh | Vaccinia mCherry | HCMV inh | HCV inhibitor
CN(C)c1ccc(NC(=S)NC23CC4CC(CC(C4)C2)C3)cc1 | 9% | -13% | ? | ? | 4µM*
CN(Cc1ccco1)C(=O)C1CCN(c2nnc(-n3cccc3)s2)CC1 | -3% | nt | nt | -11 | -20%
Cc1ccc(CN2CCCN(Cc3ccc(Cl)cc3)S2(=O)=O)cc1 | -5% | 5% | -5% | 18 | 1%
O=C(c1ccc(S(=O)(=O)c2cccc(Cl)c2)c([N+](=O)[O-])c1)N1CCN(Cc2ccccc2)CC1 | 11µM* | -16% | -3% | -36 | ?
O=C(Nc1nc(-c2cccs2)cs1)c1cccc(S(=O)(=O)N2CCCCCC2)c1 | 3% | ? | ? | 95 | 11µM*
CC(C)(CC(=O)O)CC(=O)N1CCN(c2nc3ccc(Cl)cc3s2)CC1 | 3% | nt | nt | nt | 9%
COC1=C(Br)C(=O)c2nc(C)ccc2C1=O | 40µM* | -24% | -6% | 12 | nt
O=S(=O)(CCOc1ccccc1)c1nc2ccccc2[nH]1 | -20% | nt | nt | -69* | -15%
CC(=O)N(Cc1ccc(F)cc1)c1cccc(C)c1C | -14% | -15% | -17% | ? | 23%
Cc1cc(C)c(NC(=O)Cn2c(=O)n(CCc3ccccc3)c(=O)c3ccccc32)c(C)c1 | -4% | -11% | -5% | 16 | nt
Cc1cccc(S(=O)(=O)N(C)C[C@@H]2OCc3cnnn3CCCC(=O)N([C@@H](C)CO)C[C@@H]2C)c1 | -20% | -8% | 1% | 7 | nt
CC1(C)C(=O)N(CC(=O)Nc2ccc(OC(F)(F)F)cc2)c2ccccc21 | -25% | -4% | -5% | 18 | nt
CCOC(=O)CSC1=NC(=O)/C(=C/c2ccc(Br)cc2)S1 | 25µM* | -13% | -2% | -29 | 6%
Cc1ccc2nc(SCC(=O)c3ccc4c(c3)NC(=O)CO4)[nH]c2c1 | -13% | 3% | -18% | 33 | ?
O=C(Nc1nc2ccccc2n1CCN1CCOCC1)c1cn(-c2ccccc2)nc1-c1ccccc1 | 0% | ? | 28µM* | ? | 10µM*
CCN(CC)CCCCCCCCOC(=O)c1cc(OC)c(OC)c(OC)c1 | -8% | ? | ? | 29 | 0.56µM*
COc1ccc(NC(=O)c2cccc(N3CCCS3(=O)=O)c2)c(OC)c1 | -4% | 17% | -1% | 9 | nt
COc1ccc(-n2c(CNc3ccc(C)cc3)nnc2SCC(=O)Nc2nc(-c3ccccc3)cs2)cc1 | -22% | nt | nt | -37 | -24%
COc1ccccc1NC(=S)N/N=C1\CC(C)(C)Oc2ccc(O)cc21 | ? | nt | nt | ? | 10µM*
O=C(Cc1ccccc1)NCCSCc1ccco1 | nt | 0% | -21% | -13 | 12%
Cc1ccc(C)c(Nc2nn3c(=O)c4ccc(C(=O)NCc5cccs5)cc4nc3s2)c1 | -15% | ? | ? | -99* | nt
Cn1cnnc1Sc1cc(N2CCN(S(=O)(=O)c3ccccc3)CC2)ccc1[N+](=O)[O-] | -2% | nt | nt | -34 | ?
COC(=O)[C@@H]1[C@@H](CO)[C@@H]2Cn3c(ccc(Br)c3=O)[C@H]1N2S(=O)(=O)c1ccccc1F | nt | nt | nt | -6 | nt
CCOc1ccccc1C(=O)Nc1cnn(Cc2ccc(F)cc2)c1 | -10% | -27% | ? | -63* | ?
Cc1c2c(n3c(nc4ccccc43)c1C#N)N(CCN(C)C)CC2 | -12% | 0% | i | 35 | 11µM*
SMILES | FMDV inh | VACV Venus inh | Vaccinia mCherry | HCMV inh | HCV inhibitor
O=C(c1ccc(F)c(F)c1)N1CCOc2ccc(CN3CCN(Cc4ccccn4)CC3)cc2C1 | -3% | -12% | -4% | nt | nt
O=C(NCCn1ccc2ccccc21)c1ccc(Cl)cc1 | 45% | -15% | -18% | 95 | nt
COc1ccc(OCC(=O)Nc2cccc3ncccc23)cc1 | ? | -16% | nt | -26 | 20%
COc1cccc(C2=CC(c3ccccc3F)n3ncc(C(=O)Nc4ccc(C)cc4)c3N2)c1 (stereo unspecified) | -13% | -15% | ? | -16 | nt
O=C(Nc1nc(-c2ccncc2)cs1)c1ccc(S(=O)(=O)N2CCOCC2)cc1 | ? | -17% | -18% | 36 | -22%
Oc1ccc2c(c1)OCC1(O)Cc3cc(O)c(O)cc3C21 (stereo unspecified) | -28% | 329% | 270% | -6 | 25µM*
Cc1c(Cl)cccc1Nc1nc(N)nc(CSc2ncccn2)n1 | 56% | nt | nt | -94* | -12%
C=CC[C@H]1CC(C)=C[C@H](CC=C)N1C(=O)c1cc(COc2ccccc2SC)on1 | ? | -3% | -10% | -36 | 13µM*
CC(C)Sc1nc2c(c(=O)[nH]c(=O)n2C)n1CCc1ccccc1 | -24% | -19% | nt | -26 | 8%
CCC(C)(C)n1nnnc1C(c1cc2cc(C)cc(C)c2[nH]c1=O)N1CCN(Cc2ccc3c(c2)OCO3)CC1 (stereo unspecified) | 5.6µM* | -12% | -10% | -60* | 23%
O=C(Nc1ccccc1)c1cn2ccccc2n1 | ? | -12%[7.34 µM] | i[7.34 µM] | -28 | 3%
CNC(=O)CSc1nnc(-c2ccccc2)n1C | 251µM* | 8% | i | -21 | 8%
CN1C(=O)C2(SCC(=O)N2c2cccc(C(F)(F)F)c2)c2ccccc21 (stereo unspecified) | -29% | 2% | -5% | -1 | nt
COc1ccccc1NC(=O)Cn1c(C)cc(=O)c2cccc(OC)c21 | 7.1µM* | ? | ? | -10 | ?
CCOC(=O)c1c(NC(=O)c2ccc(S(=O)(=O)N3CCC(C)CC3)cc2)sc2c1CCN(C)C2 | -18% | ? | -17% | -82* | nt
O=C(C=Cc1cccnc1)c1ccccc1 | 32µM* | -6% | -15% | -25 | ?
CCCCn1c(=O)[nH]c(=O)c2c1nc(Cn1ncc(Cl)c(Cl)c1=O)n2CCC | ? | ? | ? | -100* | 10µM*
COc1ccc(C(=O)C[n+]2cc(-c3ccc(OC)cc3)n3c2CCCC3)cc1 | ? | ? | -17% | -67* | -6%
Cn1ncc([N+](=O)[O-])c1C(=O)Nc1nccs1 | -6% | 3% | -13% | -64* | 8%
COc1ccc(NC(NC(=O)c2cccnc2)C(Cl)(Cl)Cl)cc1 (stereo unspecified) | 21% | -7% | -11% | -85* | 14%
O=C(Nc1ccccc1N1CCN(C(=O)c2ccccc2)CC1)c1ccc([N+](=O)[O-])o1 | 0% | ? | 11µM* | ? | ?
Cc1cc(C)cc(N2C(=O)NC(=O)/C(=C/c3cccn3-c3ccc(Cl)cc3)C2=O)c1 | 14µM* | 2% | i | 70 | 11%
COc1ccccc1N1CCN(S(=O)(=O)CCNC(=O)COc2ccc(C(C)C)cc2)CC1 | ? | -23% | -25% | -21 | nt
CCN(c1ccccc1)S(=O)(=O)c1ccc(C(=O)Nc2cccc(NC(C)=O)c2)cc1 | ? | nt | nt | -7 | -1%
CCCCC12CN3CC(C)(CN(C1)C3c1c(C)[nH]c(=O)[nH]c1=O)C2=O (stereo unspecified) | -6% | 1% | 6% | 3 | nt
SMILES | FMDV inh | VACV Venus inh | Vaccinia mCherry | HCMV inh | HCV inhibitor
C[C@@H]1[C@H](c2ccccc2)OCCS(=O)(=O)N1Cc1cccc(Cl)c1 | nt | -11% | i | nt | nt
Cc1ccc(S(=O)(=O)N2C[C@H]3C(=O)C[C@@H](c4ccccc4)N(S(=O)(=O)c4ccc(C)cc4)[C@H]3C[C@H]2c2ccc(Cl)cc2)cc1 | -25% | -12% | -7% | -85* | nt
O=C(/C=C/c1cccnc1)c1ccccc1O | -13% | -4% | -6% | -22 | -16%
COc1ccccc1-c1cc(C(F)(F)F)nc(S(=O)(=O)CCCC(=O)NCc2ccc(F)cc2)n1 | 14µM* | -16% | ? | -99* | ?
Cc1ccc(CSCCC(=O)NCc2ccc(F)cc2Cl)cc1 | -2% | -7% | i | -32 | nt
CN(C)c1ccc(/C=C/c2nc3ccccc3s2)cc1Cl | nt | -4% | -6% | nt | nt
COc1cc(/C=C(/C(=O)c2cccs2)c2nc3ccccc3[nH]2)cc(OC)c1O | 14µM* | nt | nt | -102* | 10µM*
